JMJD2A Tudor: inhibitors of human JMJD2A Tudor domain; AlphaScreen JMJD2A-Tudor / H3K4me3 peptide binding; Potency, µM (top dose mostly 114 µM), usual class: inhibitors; 390,000 compounds, 4.4% hits; O75164; note: nearly all actives have a fitted effect of over 50% in size
G9a inh: G9a (human) methyltransferase inhibition | Q96KQ7 | G9a H3K9 monomethylation, AlphaScreen, 2 h | Potency, µM (highest dose often 102 µM), most hits filed as inhibitors | 350,000 compounds, 8.8% hits | AID 504332; note: nearly all actives have a fitted effect of over 75% in size
Target sequence (Q96KQ7 913-1193 limits assumed): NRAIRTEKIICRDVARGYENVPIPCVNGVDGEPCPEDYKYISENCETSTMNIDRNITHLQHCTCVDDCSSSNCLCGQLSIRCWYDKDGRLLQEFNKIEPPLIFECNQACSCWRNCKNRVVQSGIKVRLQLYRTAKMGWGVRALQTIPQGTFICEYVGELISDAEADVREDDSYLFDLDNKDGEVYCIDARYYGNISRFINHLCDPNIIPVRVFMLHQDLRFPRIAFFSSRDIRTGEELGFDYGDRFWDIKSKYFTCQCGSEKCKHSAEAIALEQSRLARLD
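G9a (20 nM) was preincubated 15 min with compound, then reacted 2 h at room temperature with 500 nM biotin-H3K9 peptide and 20 µM SAM. Monomethyl-H3K9 detected by AlphaScreen using anti-H3K9me1 antibody.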
PLK1 PBD block: blocks phosphopeptide binding to human PLK1 polo-box domain; P53350; Plk1 PBD binding of FITC phosphopeptide, fluorescence polarization; Potency, µM, usual class: inhibitors; 360,000 compounds, 2.8% hits; note: series mostly up to about 57 µM; nearly all actives have a fitted effect of over 65% in size
BAZ2B inh: blocks human BAZ2B; Q9UIF8; Potency, µM (series often up to 114 µM), hits mostly inhibitors; 360,000 compounds, 4.4% hits; AID 504333; AlphaScreen BAZ2B-H3K14Ac peptide displacement; note: nearly all actives have a fitted effect of over 60% in size
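Protein-peptide AlphaScreen: BAZ2B 50 nM, b-H3K14Ac 50 nM, 1x PBS pH 7.4 + 0.01% Tween-20. Preincubation 30 min RT; cpd 30 min RT (top 110 uM); beads 20 min RT, light-protected.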
VDR inh: blocks the human vitamin D receptor; VDR-SRC2-3 peptide fluorescence polarization, 2 h; AID 504847; Potency, µM, hits mostly inhibitors; 400,000 compounds, 0.93% hits; P11473
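The screen uses fluorescence polarization to detect compounds that interfere with recruitment of the SRC2-3 coactivator peptide to VDR; plates are read after 2 h at room temperature.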
HP1b chromo inh: blocks HP1-beta chromodomain binding to methylated histone tails; 390,000 compounds, 0.56% hits; AID 540317; AlphaScreen HP1-beta / biotin-H3K9me3 peptide binding; Potency, µM (doses to about 114 µM), most hits filed as inhibitors; note: nearly all actives have a fitted effect of over 70% in size
Target sequence (P83916 whole entry, looked up): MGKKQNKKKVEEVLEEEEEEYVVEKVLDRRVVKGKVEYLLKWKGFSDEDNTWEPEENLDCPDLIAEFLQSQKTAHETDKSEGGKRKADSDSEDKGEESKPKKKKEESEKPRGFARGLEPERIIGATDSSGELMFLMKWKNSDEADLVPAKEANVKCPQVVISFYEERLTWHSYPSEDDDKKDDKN
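AlphaScreen: HP1-beta (50 nM) preformed 30 min with biotin-H3(1-18)K9me3 peptide (50 nM) in PBS pH 7.4, 0.01% Tween-20. Compound added for 30 min at RT, then streptavidin donor/nickel chelate acceptor beads (10 ug/mL) for 30 min.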
Of the large screens only hits and unclear results are named; the others gave an inactive call; ! = a repeat was not active. Most compounds without a hit are left out; they make up all but 11% or so of the library. Calls come from the whole dose curve; as a rule, active = well fitted curve in the direction sought with a large enough effect; inconclusive = small, poorly fitted or top-dose-only effect, or another doubt; inactive = no such curve, though single readings can be large; an effect the other way counts as inactive or inconclusive.

Cc1cnc(C(=O)Nc2ccc(C)c(S(=O)(=O)N(C)C)c2)cn1	JMJD2A Tudor 50.1µM, PLK1 PBD block 23.8µM, VDR inh inconclusive
CCOc1cccc(C=NCCc2ccc(OC)c(OC)c2)c1O	none (no result: G9a inh)
O=CN/C=C/c1cc(O)ccc1O	JMJD2A Tudor 3.16µM, G9a inh 1.41µM, PLK1 PBD block inconclusive, BAZ2B inh 79.4µM, HP1b chromo inh inconclusive
O=C(CSc1ncnc2nc[nH]c12)c1ccc(Cl)cc1	JMJD2A Tudor 18µM, PLK1 PBD block inconclusive, BAZ2B inh inconclusive, VDR inh inconclusive (no result: G9a inh)
COc1ccc(N2CCN(C(c3cccs3)c3nnnn3C3CCCC3)CC2)cc1 (stereo not drawn)	JMJD2A Tudor inconclusive, G9a inh inconclusive, BAZ2B inh inconclusive
COc1ccc(C(=O)NCCS(=O)(=O)NCCc2ccccc2)cc1	none
COC(=O)c1c(-c2cccs2)csc1NC(=O)c1ccc(Cl)cc1	G9a inh 2.2µM, VDR inh inconclusive (no result: PLK1 PBD block)
NC(=NCc1ccc2c(c1)OCO2)NC(=O)c1ccccc1	JMJD2A Tudor inconclusive, G9a inh inconclusive, BAZ2B inh 40µM
O=C(COc1ccccc1[N+](=O)[O-])N1CCCc2ccccc21	G9a inh 70.8µM
COc1ccc(-c2sc3ccc(N4CCOCC4)cc3c2C#Cc2ccsc2)cc1	none (no result: G9a inh, BAZ2B inh)
Nc1c(C(=O)c2ccccc2)sc(Nc2ccc(Cl)c(Cl)c2)c1C(=O)Nc1ccccc1	JMJD2A Tudor 45µM, G9a inh 13µM, BAZ2B inh 25µM, HP1b chromo inh inconclusive (no result: PLK1 PBD block)
CCc1ccccc1NC(=O)CSc1nc(-c2ccccc2OC)nc2c1Cc1c(CO)cnc(C)c1O2	none (no result: PLK1 PBD block)
COC(=O)c1cc(NC(=O)c2cc3c(-c4ccccc4F)nn(C)c3s2)cc(C(=O)OC)c1	none (no result: PLK1 PBD block)
O=C(CCNNC(=O)c1ccncc1)NCc1ccccc1	G9a inh 10µM!
COc1ccc(NC(=S)NC(NC(=O)c2ccccc2Cl)C(Cl)(Cl)Cl)c([N+](=O)[O-])c1 (stereo not drawn)	JMJD2A Tudor inconclusive, BAZ2B inh inconclusive
COc1ccc(Br)cc1CN(C)CC(=O)Nc1cccc(S(N)(=O)=O)c1	none
O=c1[nH]c2ccccc2n2c(=S)[nH]nc12	JMJD2A Tudor 3.5µM (no result: G9a inh)
O=C(CCl)c1ccc2[nH]c(=O)oc2c1	G9a inh 45µM, PLK1 PBD block 7.5µM, BAZ2B inh inconclusive
Cc1cc(C)cc(-n2c(SCC(=O)N3CCC(C)CC3)nc3c([nH]c4ccccc43)c2=O)c1	none (no result: PLK1 PBD block)
Cc1c(C)n(C)c2ccc(C(=O)NCCCN(C)C3CCCCC3)cc12	JMJD2A Tudor inconclusive, G9a inh 50µM, BAZ2B inh 25µM
NC(=O)COC(=O)C12CC3CC(CC(O)(C3)C1)C2	PLK1 PBD block inconclusive, VDR inh inconclusive
CCOC(=O)c1c(C)oc2nc(C)nc(NCCc3ccc(C)cc3)c12	none (no result: PLK1 PBD block)
COc1ccc(N2CCN(S(=O)(=O)c3ccc(OC)c(C(=O)N4CCOCC4)c3)CC2)cc1	G9a inh 45µM
COC(=O)c1cccc(NC(=O)CSc2nc(O)c(-c3ccccc3)c(=O)[nH]2)c1	G9a inh 71µM, BAZ2B inh inconclusive
COc1ccc(OCC(=O)NNC(=S)NC(=O)c2ccc(Br)o2)cc1	G9a inh 22µM
O=C1SCCC1NS(=O)(=O)c1ccc([N+](=O)[O-])cc1 (stereo not drawn)	G9a inh 50µM, BAZ2B inh inconclusive
C/C=C/Cn1c(SCc2ccccc2)nc2c1c(=O)[nH]c(=O)n2C	G9a inh 35µM, PLK1 PBD block 24µM, VDR inh inconclusive
CCn1nc(C(=O)OCC(=O)NCC(C)C)c2ccccc2c1=O	none
O=C(c1cc2ccccc2o1)c1cccs1	PLK1 PBD block 24µM
Cc1ccc(NC(=O)COC(=O)c2sccc2C)cc1S(=O)(=O)N1CCOCC1	G9a inh 50.1µM
CC(OC(=O)c1ccc2c(c1)OCO2)C(=O)NC1CCCCC1C (stereo not drawn)	G9a inh 28.2µM
CNNC(=S)Nc1cccc(C(F)(F)F)c1	none
C[C@@H](CN(C)C[C@H]1C(=O)O[C@@H]2C[C@@]3(C)CCC[C@]4(CO4)C3CC21)[C@H](O)c1ccccc1 (stereo partly drawn)	none (no result: JMJD2A Tudor, G9a inh, PLK1 PBD block, BAZ2B inh, HP1b chromo inh)
O=C(c1cccc([N+](=O)[O-])c1)n1nc(-c2ccccc2)nc1NCc1ccccc1	JMJD2A Tudor inconclusive, G9a inh 44.7µM
O=C(N/N=C/c1ccncc1)c1ccccc1	none
COc1ccc(C)cc1NC(=O)c1ccc2c(SCC(=O)O)c3c(nc2c1)CCCC3	none
CCCN(Cc1ccccc1)C(=S)Nc1cccc(C(F)(F)F)c1	none
Cc1ccc(OS(=O)(=O)c2cn(C)c(=O)n(C)c2=O)cc1C	none
CCc1ccc(OC(=O)Nc2ccccc2)cc1	none
CC(=O)NC1=NC(=O)/C(=C/c2cc(C)n(-c3cccc(C(=O)O)c3)c2C)S1	JMJD2A Tudor inconclusive, G9a inh 20µM, BAZ2B inh 16µM, HP1b chromo inh inconclusive
Cc1n[nH]c(=O)c2c(NC(=O)CSc3c(Cl)cccc3Cl)oc(C)c12	G9a inh 13µM, PLK1 PBD block inconclusive
CN(Cc1cccnc1)C(=O)CC1C(=O)NCCN1Cc1ccc(-c2ccccc2)cc1 (stereo not drawn)	G9a inh 50µM (no result: BAZ2B inh)
Cc1sc2ncnc(SCC(=O)Nc3ncccc3O)c2c1C	JMJD2A Tudor 63µM, PLK1 PBD block inconclusive, BAZ2B inh 40µM
Cc1ccsc1/C=N/N1CCN(C2c3ccccc3-c3ccccc32)CC1	JMJD2A Tudor inconclusive, BAZ2B inh inconclusive
Cc1cccc(C(C)C)c1NC(=O)c1ccc2c(c1)CCCN2S(C)(=O)=O	none (no result: PLK1 PBD block)
Cc1ccc(Cn2c(CCCO)nc3ccccc32)cc1	none
CN(C)CCOc1ccc(-c2c(-c3ccccc3)sc3ccccc23)cc1	JMJD2A Tudor 40µM, HP1b chromo inh inconclusive (no result: G9a inh, BAZ2B inh)
Cc1ccccc1OCC(=O)Nc1ccc(S(=O)(=O)Nc2ncccn2)cc1	G9a inh inconclusive (no result: PLK1 PBD block)
COc1cc(NC2c3ccccc3C(=O)N2Cc2ccc3c(c2)OCO3)cc(OC)c1 (stereo not drawn)	JMJD2A Tudor inconclusive, G9a inh 50.1µM, BAZ2B inh inconclusive
O=C(Nc1ccc(Br)cc1)c1ccc2ncsc2c1	G9a inh 45µM
COc1ccc(C(=O)CSc2nc(C)cc(=O)[nH]2)cc1	G9a inh 25µM

Screens deposited in PubChem BioAssay by National Center for Advancing Translational Sciences (NCATS).
